# Test results published in PubChem BioAssay (NCATS).
# Results filed as inconclusive are left out. Values without a mark were called inactive. Calls of active or inactive are those of the source. Calls follow the shape of the dose curve; as a rule, active = well fitted inhibition curve with a large enough effect; inconclusive = small, poorly fitted or top-dose-only effect; inactive = no such curve, though single readings can be large or run the other way.
# Tested on: Zika virus NS2B-NS3 protease (linked construct)
# Assay: Primary screen NINDS Rhodamine qHTS for Zika virus inhibitors (AID 1347160); also: nearly all actives have a fitted effect of over 55% in size
# Conditions: purified NS2B-NS3 protease, Rhodamine110 substrate fluorescence; series mostly up to 57.1 µM; activity change, negative = inhibition: at the top concentration
# Summary of the method: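 Purified NS2B-NS3 protease with the NS2B hydrophilic domain joined by a flexible linker (25 nM) in 10 mM Tris-HCl pH 8.0, 0.01% Tween 20, preincubated 15 min at RT with compound; Rhodamine110 peptide substrate 1.5 µM; fluorescence change over 15 min; 4-parameter Hill fit.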
# % is scaled to controls: 0 for no effect and ±100 for the full control effect.
SMILES,"activity change, negative = inhibition",outcome
NS(=O)(=O)Nc1ncnc(OCCOc2ncc(Br)cn2)c1-c1ccc(Br)cc1,35%,–
Nc1nc(NC2CC2)cc(-c2cccc(Cl)c2Cl)n1,–,inactive
NS(=O)(=O)c1ccc(N2N=C(c3ccccc3)CC2c2ccccc2)cc1 (centres undefined),9.16%,–
C/C=C(\C)C(=O)OC1C=C(C)CC(OC(=O)c2ccc(O)cc2)C2C1(C)CCC2(O)C(C)C (centres undefined),–,inactive [at 33.1 µM]
CC(/C=C/C(=O)NO)=C\[C@@H](C)C(=O)c1ccc(N(C)C)cc1,-7.11%,–
C=C1C(=O)O[C@@H]2/C=C(\CO)CC/C=C(/C=O)C[C@H](O)[C@@H]12,5.36%,–
CN(C)CCOC(C)(c1ccccc1)c1ccc(Cl)cc1 (centres undefined),183%,–
C=C[C@](C)(O)CC[C@H]1C(C)=CC(=O)[C@H]2C(C)(C)CCC[C@]12C,-5.74%,–
O=C([C@@H]1CCCN(c2ccc3[nH]c(C4(n5cc(Cl)cn5)CC4)nc3n2)C1)N1CCCC1,55.7%,–
CCC(CC)C(c1ccc(Nc2nc3ccccc3s2)cc1)n1cncn1 (centres undefined),–,inactive
Nc1nc(Nc2ccc3c(c2)CCC(N2CCCC2)CC3)nn1-c1cc2c(nn1)-c1ccccc1CCC2 (centres undefined),53.8%,–
CCOc1ccc(S(=O)(=O)N2CCCCCC2)c2ccccc12,3.72%,–
Nc1nc2c(nc(Br)n2[C@@H]2O[C@@H]3COP(=O)(O)O[C@H]3[C@H]2O)c(=O)[nH]1,0.0358%,–
COc1c(C(C)C)c(O)c(O)c2c1C(OC)[C@H]1OC(=O)[C@@]23CCCC(C)(C)[C@H]13 (some centres undefined),-13% [at 33.1 µM],–
CN(C)C(=O)COC(=O)c1cc(-c2ccc(C3CCNCC3)cc2)c2ccc(-c3ccc(C(F)(F)F)cc3)cc2c1,635%,–
NC(=O)c1ccccc1Nc1ccnc(Nc2cccc(O)c2)n1,24.5%,–
C=C1C(=O)OC2C1CCC1(C)C(O)CCC(=C)C21 (centres undefined),-9.6%,–
CCOC(=O)CCNc1cc(N2CCc3ccccc3CC2)nc(-c2cccnc2)n1,18%,–
C/C(=C\CCC(C)C1=CCC2(C)OC3=C(CC12)C(=O)C(O)CC3)CO (centres undefined),–,inactive [at 33.1 µM]
CC[C@@H](C)Nc1cc(C(=O)NC2CC3CCC(C2)N3c2ccc(C(=O)C3CC3)cn2)c(C)cc1C(N)=O (some centres undefined),24.4%,–

SMILES,"activity change, negative = inhibition",outcome
COc1cc2ncnc(Nc3cccc(I)c3)c2cc1OC,–,inactive
O=C(NCc1ccc(OC(F)(F)F)cc1)C1c2c(F)cccc2C(=O)N1CCc1ccccn1 (centres undefined),5.85%,–
CCn1c2ccccc2c2cc(Nc3ccnc(NCCCN4CCOCC4)n3)ccc21,293%,–
CC1=CC2/C=C(\C)CCC3OC(C)(C)OC3CCC(=O)C23C(=O)NC(CC(C)C)C3C1C (centres undefined),-14.5% [at 33.1 µM],–
C=C1[C@@H](OC(C)=O)CC[C@@]2(C)[C@@H](OC(C)=O)[C@H](OC(C)=O)C3=C(C)C[C@H](OC(=O)C(C)CC)[C@@H]([C@@H](OC(C)=O)[C@H]12)C3(C)C (some centres undefined),-15.9% [at 15.1 µM],–
CC1(C)CC[C@]23CO[C@@]4(CCC5[C@@]6(C)CC[C@H](O[C@@H]7OC[C@H](O[C@@H]8O[C@H](CO)[C@@H](O)[C@H](O)[C@H]8O[C@@H]8OC[C@@H](O)[C@H](O)[C@H]8O)[C@H](O)[C@H]7O)[C@@](C)(CO)C6CC[C@@]5(C)[C@]4(C)CC2=O)[C@@H]3C1 (some centres undefined),5.71% [at 15.1 µM],–
COc1cc(F)c(C(C)C)cc1-c1ccc(C(F)(F)F)cc1CN1C(=O)OC(c2cc(C(F)(F)F)cc(C(F)(F)F)c2)C1C (centres undefined),-8.06%,–
CCCc1cc(C)n(C)c(=O)c1CN(C)C(=O)c1cc(-c2ccc(N3CCN(C(C)C)CC3)nc2)cc2c1cnn2C(C)C,-1.49%,–
COC(=O)/C=C/C=C/C(=O)OC1C=C2COC(=O)C2(O)C2(C)CCCC(C)(C)C12 (centres undefined),-19.1% [at 33.1 µM],–
COc1ccc(-n2c(SCCCN3C(=O)c4cccc5cccc(c45)C3=O)nnc2-c2ccncc2)cc1,0.647%,–
N#Cc1ccc(-c2ccc(S(=O)(=O)Nc3cccc(N)n3)cc2)cc1,1.1%,–
O=C(NCC1(c2nc(-c3ccccc3)cs2)CCOCC1)c1cccc(-c2noc(C(F)(F)F)n2)c1,-13.3%,–
O=C1C(Cc2ccc(O)cc2)N2C(=O)CCN(C(=O)NCc3ccccc3)C2CN1Cc1cccc2ccccc12 (centres undefined),11.4%,–
COc1cc(-n2cnc3cc(-c4ccc(Cl)cc4)sc3c2=O)ccc1OCCN1CCCC1,8.15%,–
CC1CC(=O)C2=C(C1)C1OC1C1(O)C2C(=O)c2cccc(O)c2C1O (centres undefined),2.27% [at 33.1 µM],–
CCOC(=O)c1cnn(-c2ccccc2)c1NC(=O)c1cc2nc(-c3ccco3)cc(C(F)(F)Cl)n2n1,-9.87%,–
CCN1CCC[C@@H]1CNC(=O)c1ccc2c(c1)NC(=O)c1cccc(C)c1S2,-19.5%,–
C=CC(C)(O)CC[C@@H]1[C@@]2(C)CCCC(C)(C)C2CC[C@@]1(C)O (some centres undefined),23%,–
C/C=C(/C)C(=O)OC1CC(C)(C)CC2C3=CCC4C5(C)CCC(O[C@@H]6O[C@H](C(=O)O)[C@@H](O)[C@H](O)[C@H]6O[C@@H]6O[C@H](CO)[C@H](O)[C@H](O[C@@H]7OC[C@H](O)[C@H](O)[C@H]7O[C@@H]7O[C@H](CO)[C@@H](O)[C@H](O)[C@H]7O)[C@H]6O)C(C)(C)C5CCC4(C)C3(C)C(O)C(O)C12CO (some centres undefined),–,inactive [at 10.7 µM]
